Laboratory results as given in PubChem BioAssay AID1159580 (chemical genetic matrix, 2015).
Among all 5,500 compounds or so, about 2,000 (36%) were called active. Another 18% or so got no clear call; they are omitted. Rule as the data show it: active = normalized growth mostly below about 0.91 (no sharp cut-off); inconclusive = no clear call, values can overlap the other calls; inactive = mostly above about 0.92. This is one part of the list.

Assay: chemical genetic growth profiling, strain panel (AID 1159580);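 also: tested at 20 µM; growth read once vehicle control cultures reached saturation at 30 °C; 1 = growth at the plate median or of vehicle wells; lower values mean less growth of the strain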
Conditions: growth OD

Measured: normalized growth

Clc1cccc(NC2=NCCS2)c1Cl
inactive: S. cerevisiae deletion strains, locus YAL013W, strain DEP1, hits give low values 0.995 | S. cerevisiae deletion strains, locus YBR229C, strain ROT2, hits give low values 1 | S. cerevisiae deletion strains, locus YDL101C, strain DUN1, hits give low values 1.03 | S. cerevisiae deletion strains, locus YDR150W, strain NUM1, hits give low values 0.984 | S. cerevisiae deletion strains, locus YEL061C, strain CIN8, hits give low values 0.974 | S. cerevisiae deletion strains, locus YGR078C, strain PAC10, hits give low values 1 | S. cerevisiae deletion strains, locus YHR030C, strain SLT2, hits give low values 0.698 | S. cerevisiae deletion strains, locus YHR087W, strain rtc3, hits give low values 1.02 | S. cerevisiae deletion strains, locus YJL187C, strain SWE1, hits give low values 1 | S. cerevisiae deletion strains, locus YJR043C, strain POL32, hits give low values 1.01 | S. cerevisiae deletion strains, locus YJR075W, strain HOC1, hits give low values 1.02 | S. cerevisiae deletion strains, locus YKL190W, strain CNB1, hits give low values 0.996 | S. cerevisiae deletion strains, locus YLR058C, strain SHM2 (second series), hits give low values 1 | S. cerevisiae deletion strains, locus YLR085C, strain ARP6, hits give low values 0.931 | S. cerevisiae deletion strains, locus YLR262C, strain YPT6, hits give low values 0.817 | S. cerevisiae deletion strains, locus YML094W, strain GIM5, hits give low values 1.03 | S. cerevisiae deletion strains, locus YMR219W, strain ESC1, hits give low values 1.01 | S. cerevisiae deletion strains, locus YMR263W, strain SAP30, hits give low values 0.969 | S. cerevisiae deletion strains, locus YMR307W, strain GAS1, hits give low values 0.776 | S. cerevisiae deletion strains, locus YNL128W, strain TEP1, hits give low values 1.02 | S. cerevisiae deletion strains, locus YNL153C, strain GIM3, hits give low values 1 | S. cerevisiae deletion strains, locus YNL298W, strain CLA4 (second series), hits give low values 0.946 | S. cerevisiae deletion strains, locus YNL322C, strain KRE1, hits give low values 0.994 | S. cerevisiae deletion strains, locus YNR030W, strain Alg12, hits give low values 0.971 | S. cerevisiae deletion strains, locus YPL055C, strain LGE1, hits give low values 0.953 | S. cerevisiae deletion strains, locus YPL241C, strain CIN2, hits give low values 1.05 | S. cerevisiae deletion strains, locus YPR135W, strain CTF4, hits give low values 0.928 | S. cerevisiae strains, strain wild type, hits give low values 0.983
active: S. cerevisiae deletion strains, locus YLR039C, strain RIC1, hits give low values 0.721 | S. cerevisiae deletion strains, locus YOL006C, strain TOP1, hits give low values 0.722
